Experimental data: PubChem BioAssay (EPA / NIEHS)
Results filed as inconclusive are left out. Active and inactive are the calls of the source. The calls were made as follows: active = hit-call score of the fitted dose curve at least 0.9, where 1 is the maximum; inconclusive = response in the unintended direction; inactive = score below 0.9.

Assays:
[1] = target: Cellular tumor antigen p53 (Homo sapiens) (UniProt P04637); experiment: TOX21_p53_BLA_p5_ratio: Tox21 HCT-116 p53 Agonism Beta-lactamase Assay, Ratio, Phase 5 (AID 2283599)
In short: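 HCT-116 cells carrying a p53-inducible beta-lactamase reporter were seeded at 4000 cells/well and dosed after 5 h with compound in DMSO (217-fold dilution). After 16 h at 37C, CCF4-AM substrate was added for 2 h, and the 460/530 nm emission ratio was scored as gain-of-signal versus DMSO.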

[2] = target: Cellular tumor antigen p53 (Homo sapiens) (UniProt P04637); experiment: TOX21_p53_BLA_p4_ratio: Tox21 HCT-116 p53 Agonism Beta-lactamase Assay, Ratio, Phase 4 (AID 2283601)
In short: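 HCT116 cells carrying an inducible beta-lactamase reporter were plated at 4000 cells/well, rested 5 h, then exposed to compounds in DMSO (217-fold dilution) for 16 h at 37C. CCF4-AM substrate was loaded 2 h at room temperature; 460/530 nm emission ratio scored gain-of-signal versus DMSO.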

[3] = Tanguay_ZF_120hpf_MORT_legacy: (Legacy) Oregon State University Tanguay Lab 120 Hour Post-fertilization zebrafish Assay for Mortality (AID 2283633);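 as to AC50: fitted as increase in binary mortality versus DMSO negative control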
In short: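 Mortality endpoint from a multiplexed whole-embryo zebrafish screen. Dechorionated wild-type embryos received compound at 6 hpf and remained under static exposure at 28C until 120 hpf, with death noted as a present/absent call.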

[4] = Tanguay_ZF_120hpf_YSE_legacy: (Legacy) Oregon State University Tanguay Lab 120 Hour Post-fertilization zebrafish Assay for Yolk Sac Edema (AID 2283634);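 as to AC50: actives raise the incidence of yolk sac edema above the DMSO baseline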
In short: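 Readout: presence or absence of yolk sac edema at 120 hpf, fitted upward against DMSO controls. Exposure ran statically from 6 hpf in dechorionated embryos kept at 28C.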

[5] = Tanguay_ZF_120hpf_AXIS_legacy: (Legacy) Oregon State University Tanguay Lab 120 Hour Post-fertilization zebrafish Assay for Body Axis Malformation (AID 2283635);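 as to AC50: potency for an increased fraction of larvae scored with body axis malformation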
In short: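 Static 6–120 hpf chemical exposure of dechorionated wild-type 5D zebrafish, one per well at 28C; morphology endpoint scored binary at 120 hpf relative to DMSO control.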

[6] = Tanguay_ZF_120hpf_SNOU_legacy: (Legacy) Oregon State University Tanguay Lab 120 Hour Post-fertilization zebrafish Assay for Snout Malformation (AID 2283637)
In short: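 Dechorionated zebrafish, individually housed from 6 hpf in covered, sealed wells at 28C with 0.64% DMSO vehicle, were examined at 120 hpf for snout malformation. Responses were binary and analysed positive-direction relative to DMSO.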

[7] = Tanguay_ZF_120hpf_JAW_legacy: (Legacy) Oregon State University Tanguay Lab 120 Hour Post-fertilization zebrafish Assay for Jaw Malformation (AID 2283638);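 as to AC50: active means more embryos with jaw malformation than DMSO controls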
In short: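 Static waterborne exposure of dechorionated wild-type (Tropical 5D) zebrafish from 6 to 120 hpf at 28C, 0.64% DMSO vehicle; 5uM trimethyltin chloride served as positive control. Jaw morphology recorded as binary at 120 hpf.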

[8] = Tanguay_ZF_120hpf_OTIC_legacy: (Legacy) Oregon State University Tanguay Lab 120 Hour Post-fertilization zebrafish Assay for Otic Vesicle Malformation (AID 2283639)
In short: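 Wild-type zebrafish larvae, whole-embryo exposure from early stage to 120 hpf at 28C. Binary brightfield scoring of otic vesicle morphology, fitted in the positive direction against the DMSO baseline.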

[9] = Tanguay_ZF_120hpf_EYE_legacy: (Legacy) Oregon State University Tanguay Lab 120 Hour Post-fertilization zebrafish Assay for Eye Malformation (AID 2283636);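 also: binary presence or absence of eye malformation scored by brightfield in 120 hpf larvae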
In short: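 Static waterborne exposure of dechorionated zebrafish embryos (strain Tropical 5D), 6 to 120 hpf, sealed plates at 28C, 0.64% DMSO vehicle. Eye malformation is scored as a binary endpoint, with gain of signal analysed relative to DMSO.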

[10] = TOX21_p53_BLA_p5_viability: Viability Assessment in the Tox21 HCT-116 p53 Agonism Beta-lactamase Assay, Phase 5 (AID 2283600)
In short: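 Viability is taken from cellular ATP content, measured by luciferase luminescence in the same wells after the beta-lactamase ratio read. Cells are seeded at 4000 per well and exposed to DMSO-dissolved compounds, diluted 217-fold, for 16 h.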

Measured: AC50

Cellular tumor antigen p53 (Homo sapiens), sequence (P04637 whole entry, looked up): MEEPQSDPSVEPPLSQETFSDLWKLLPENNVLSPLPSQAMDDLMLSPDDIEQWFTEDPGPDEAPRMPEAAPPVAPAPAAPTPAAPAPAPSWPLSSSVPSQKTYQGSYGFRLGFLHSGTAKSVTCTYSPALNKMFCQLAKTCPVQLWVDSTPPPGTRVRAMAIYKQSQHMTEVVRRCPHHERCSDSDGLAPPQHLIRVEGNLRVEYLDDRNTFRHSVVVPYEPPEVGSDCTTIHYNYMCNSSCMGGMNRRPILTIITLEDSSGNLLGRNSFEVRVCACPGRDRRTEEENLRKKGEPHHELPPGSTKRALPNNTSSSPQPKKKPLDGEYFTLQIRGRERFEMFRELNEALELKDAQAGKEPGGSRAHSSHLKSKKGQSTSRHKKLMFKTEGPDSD

CN(C)C=O
not listed: [9] | [10]
inactive: all other assays above

OC1CCCCC1
not listed: [2] | [10]
inactive: all other assays above

CCOC(=O)CC(O)(CC(=O)OCC)C(=O)OCC
not listed: [1] | [10]
inactive: all other assays above

ClC1=C(Cl)C(Cl)(Cl)C(Cl)=C1Cl
not listed: [3] | [10]
inactive: all other assays above

C=C(C)C(=O)OCCC(F)(F)C(F)(F)C(F)(F)C(F)(F)C(F)(F)C(F)(F)F
not listed: [7] | [10]
inactive: all other assays above

COCC(C)OCC(C)O (stereo unspecified)
inactive: [3] | [9] | [6] | [7] | [8]

OCCC(F)(F)C(F)(F)C(F)(F)C(F)(F)C(F)(F)C(F)(F)F
inactive: [1] | [2] | [3] | [4] | [7] | [8]

CCCOc1sc(C(=O)N2CCC(c3cc(CN)ccc3F)CC2)c(C)c1Br
active: [1] 80.7 µM | [2] 72.2 µM
not listed: [6] | [10]
inactive: all other assays above

CCCCCCCCOC(=O)CCCCCCCCC(=O)OCCCCCCCC
not listed: [2] | [10]
inactive: all other assays above

Cc1oc(-c2ccccc2)nc1CCOc1ccc(C[C@H](Nc2ccccc2C(=O)c2ccccc2)C(=O)O)cc1
active: [1] 56 µM | [2] 41.6 µM | [3] 12.9 µM
not listed: [10]
inactive: all other assays above

CC(C)CCCCCCOC(=O)CCCCC(=O)OCCCCCCC(C)C
not listed: [1] | [5] | [10]
inactive: all other assays above

CCCCCCCCCCCCN1CCCC1=O
active: [1] 63.2 µM | [3] 27.6 µM | [4] 47.3 µM | [7] 46.6 µM
not listed: [10]
inactive: all other assays above

O=C(OCCOCCOC(=O)c1ccccc1)c1ccccc1
not listed: [10]
inactive: all other assays above

CC[C@H](C)[C@@H](C(=O)O)n1sc2ccccc2c1=O
not listed: [2] | [10]
inactive: all other assays above

CCCCC(CC)COC(=O)CCCCC(=O)OCc1ccccc1 (stereo unspecified)
not listed: [1]
inactive: all other assays above

O=C(O)c1ccccc1C(c1ccc(O)cc1)c1ccc(O)cc1
not listed: [1] | [2] | [10]
inactive: all other assays above

CCCCCCCCCCCCCCCS(=O)(=O)Oc1ccccc1
not listed: [9] | [10]
inactive: all other assays above

CCc1nn(C2CCCCC2)c2cc(C3(C#N)CCC(C(=O)O)CC3)ccc12 (stereo unspecified)
inactive: [1]
active: [2] 75.2 µM | [4] 0.324 µM | [5] 0.384 µM | [9] 0.377 µM | [6] 0.344 µM | [7] 0.332 µM | [8] 3.66 µM

CN1CCC[C@H]1c1cccnc1
not listed: [1] | [2] | [10]
inactive: all other assays above

CC(=O)NC1(c2cccc(F)c2)CCN(CC[C@@]2(c3ccc(Cl)c(Cl)c3)CN(c3ccccc3)C(=O)CO2)CC1
active: [1] 70.3 µM | [2] 65 µM
inactive: [3] | [4] | [9] | [6] | [8]

Cc1cc(C)c(O)c(C)c1
not listed: [4] | [9] | [10]
inactive: all other assays above

CCCCCCCCCCCCc1ccccc1S(=O)(=O)O
inactive: [3] | [4] | [5] | [9] | [6] | [8]

c1ccc2c(c1)ccc1ccccc12
not listed: [1] | [8] | [10]
inactive: all other assays above

CC(=O)CC(C)(C)O
not listed: [9] | [10]
inactive: all other assays above

C#C[C@]1(O)CC[C@H]2[C@@H]3CCC4=CC(=O)CC[C@@H]4[C@H]3CC[C@@]21C
not listed: [1] | [2] | [10]
inactive: all other assays above

CCCCCCC(=O)O
not listed: [1] | [9]
inactive: all other assays above

C[C@@H]1C[C@H]2[C@@H]3CCC4=CC(=O)C=C[C@]4(C)[C@@]3(F)[C@@H](O)C[C@]2(C)[C@@]1(O)C(=O)COP(=O)(O)O
not listed: [2] | [10]
inactive: all other assays above

CCC(=C(c1ccc(O)cc1)c1ccc(OCCN(C)C)cc1)c1ccccc1
not listed: [1] | [2] | [10]
inactive: all other assays above

CCCCOCCO
inactive: [1] | [3] | [5] | [9] | [6] | [7]

CC(O)CO (stereo unspecified)
not listed: [7] | [10]
inactive: all other assays above

CCN(CC)CCNc1ccc(CNC=O)c2sc3ccc(OC)cc3c(=O)c12
inactive: [3] | [4] | [5] | [9] | [7]
active: [1] 29 µM | [2] 12.1 µM

N#C[C@@H]1CC(F)(F)CN1C(=O)CNC1CC2CCC(C1)N2c1ncccn1 (stereo partly specified)
not listed: [1]
inactive: all other assays above

CC(C)(C)c1cccc(C(C)(C)C)c1O
not listed: [5] | [10]
inactive: all other assays above
